Compound activity: PubChem, National Center for Advancing Translational Sciences (NCATS)
Pf Dd2 inh = qHTS Primary assay for Inhibitors of Plasmodium falciparum Dd2 growth in vitro; P. falciparum Dd2 growth, SYBR Green, 72 h; Potency, µM (titrated, usually from 28.9 µM), usual class: inhibitors; 4.3% of 120,000 active; active = well fitted inhibition curve with a large enough effect; note: nearly all actives have a fitted effect of over 65% in size
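Readout: SYBR Green fluorescence, 485 nm excitation, 535 nm emission, after ~16 h lysis at 37C. Before that, Dd2-infected red cells (2.5% hematocrit) grew 72 h with compound, 29 uM top final concentration.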
Numbers stand for hits; - = inactive. The full list was thinned out, with hits kept by preference.

SMILES | Pf Dd2 inh
CCCc1ccc(S(=O)(=O)N2CCC(c3nnc(-c4cccc(C)c4)o3)CC2)cc1 | 11µM
CSc1cccc(NC(=O)NC[C@H]2C[C@@H]3CCN2C[C@@H]3CN(C)c2ccccc2)c1 | 8.9µM
COc1ccccc1N1CCN([C@H]2[C@@H]3OC[C@@H](O3)[C@@H](NCc3ccc(N(C)C)cc3)[C@@H]2O)CC1 | -
O=C1CCC[C@@H]2C3CC(CN(C(=O)C4(c5ccccc5)CC4)C3)CN12 (some centres not stated) | -
c1cc(-c2nc3c([nH]2)CNCC3)c2cccnc2c1 | -
CN1CC(=O)N(C2CCCNC2)Cc2c(NCCc3ccccc3F)ncnc21 (configuration not stated) | -
Cn1ccnc1-c1ccc(N2CCCC(CO)(Cc3cccc(Cl)c3)C2)nn1 (configuration not stated) | 5.01µM
COc1ccc(Cl)cc1NC(=O)Cn1c(N2CCN(c3ccccc3)CC2)nc(C)cc1=O | 7.94µM
NCC(=O)N1CCC(n2nccc2NC(=O)c2ccccc2)CC1 | -
COCC(=O)N[C@H]1CO[C@H]2[C@@H]1OC[C@H]2O | -
CCN1C(=O)CCN(S(=O)(=O)CC)CC12CCOCC2 | -
O=C(NCc1ccc(N2CCCCC2)cc1)C1CCCN(c2cn[nH]c(=O)c2)C1 (configuration not stated) | -
O=C(NC[C@H]1O[C@@H](CC(=O)N2CCN(c3ccccn3)CC2)[C@H](O)[C@@H]1O)Nc1ccccc1 | -
COCCCn1c(C)cnc1C1CCN(C(=O)Nc2ccccc2F)C1 (configuration not stated) | -
CCn1cc(S(=O)(=O)N2CCC(CCOc3ccccc3OC)C2)cn1 (configuration not stated) | -
Cc1ccc(C(=O)NC[C@H]2C[C@@H]3CCN2C[C@@H]3c2cc(-c3cccs3)nc(C)n2)cc1 | 7.08µM
OCc1cccc(-c2ccc3ncc(Nc4cccc(F)c4)n3n2)c1 | -
Cc1ccc(CN2C[C@@H](CO)[C@H](NC(=O)c3cccnc3)C2)cc1 | -
Cn1ccc(C(=O)N[C@@H]2CN(c3ncccn3)C[C@H]2CO)n1 | -
Cc1noc([C@@H]2CN(C(=O)c3ccc(Br)o3)C[C@H]2CO)n1 | -
COc1ccc(CN2CCC3(CC2)C(=O)NCN3Cc2ccc(Cl)cc2)cc1 | 3.16µM
CCCCCS(=O)(=O)c1oc(-c2cccs2)nc1S(=O)(=O)c1ccc(C)cc1 | -
Cn1cnc(S(=O)(=O)N2CCC(N3C(=O)C4(CCCC4)C3c3ccccc3)CC2)c1 (configuration not stated) | -
Cc1cc(C)c2oc(C(=O)Nc3sc4c(c3C(=O)NCc3ccco3)CCCC4)cc(=O)c2c1 | -
COc1ccc(NC(=O)N2CC[C@@H](CC(=O)O)[C@@H](CCN3CCOCC3)C2)cc1 | -
SMILES | Pf Dd2 inh
CC(C)CNC1(Cc2cc(CN(C)Cc3ccccc3)on2)COC1 | -
CCOc1cc(=O)n2c(c1C(=O)NCCCOC(C)C)CCCCC2 | -
CCOc1ccc(NC(=O)Cn2nc(Cc3ccncc3)c3ccccc3c2=O)cc1 | -
C[S+](=O)([O-])c1ccc(-c2cc3c(cn2)CN(Cc2ccccc2)CCN3)cc1 | -
CN1C(=O)CO[C@H](c2ccc(NC(=O)c3cccc(F)c3)cc2)[C@H]1CO | -
O=C1NCc2ccccc2CC12CCCN2Cc1ccc(O)cc1 (configuration not stated) | -
Cc1ccccc1N1Cc2c(NCc3cccs3)ncnc2N(C)CC1=O | -
COc1ccccc1C(=O)Nc1cccc(-c2nnc3n2CCCC3)c1 | 4.5µM
CCCCNc1sc(S(=O)(=O)CC)nc1S(=O)(=O)c1ccc(C)cc1 | 11µM
COc1ccc(C(=O)Nc2cc(NC(=O)c3ccco3)ccc2OC)cc1Cl | -
COc1ccc(-c2ccc3ncc(Nc4cccc(F)c4)n3n2)cn1 | -
COCCNC(=O)N1CCC2(C1)C(=O)N(C)c1ccc(OC)cc12 (configuration not stated) | -
CCC(C)Nc1sc(S(=O)(=O)CC)nc1S(=O)(=O)c1ccc(C)cc1 (configuration not stated) | 13µM
CS(=O)(=O)N1CCc2cc(S(=O)(=O)NCc3ccccc3Cl)ccc21 | 3.16µM
CCN(CC)CCCNC(=O)C(=O)Nc1ccc2nc3n(c(=O)c2c1)CCCCC3 | -
CCCn1ncc(CN2CCC(Cc3cccc(C(F)(F)F)c3)(C(=O)OCC)CC2)c1C | 12.6µM
Cc1ccccc1NC(=O)CSc1nc(-c2ccc(F)cc2)nc2c1Cc1ccccc1O2 | -
CS(=O)(=O)c1ccc(CN2CCC(O)(Cn3ccnc3)CC2)cc1 | -
CC1=C(C(N)=O)C(c2cccc(C)c2)n2nc(-c3ccc(Cl)cc3)nc2N1 (configuration not stated) | -
CC1CCN(C(=O)CSc2nc3c([nH]c4ccccc43)c(=O)n2-c2ccccc2)CC1 | -
COc1ccc(CCNC(=O)c2cc(=O)c3ccc(C)cc3o2)cc1OC | -
COc1ccc2c(c1)C1(CCN(C(=O)COc3ccc(Cl)cc3)C1)C(=O)N2C (configuration not stated) | 7.08µM
CC1CCC2(CC1)NC(=O)N(CC(=O)Nc1cccc(F)c1)C2=O (configuration not stated) | -
COc1cc2c(cc1OC)C(COc1ccc(F)cc1)N(C(=O)C(C)C)CC2 (configuration not stated) | -
CC(NC(=O)C1CCN(C(=O)c2ncn3c2COC(c2ccc(F)cc2)C3)CC1)c1ccccc1 (configuration not stated) | -
SMILES | Pf Dd2 inh
O=C1NCc2ccccc2CC12CCCN2Cc1ccc(O)cc1O (configuration not stated) | -
Cc1cc(C(=O)N2CC[C@H](NS(=O)(=O)c3cccs3)C[C@H]2C(=O)N[C@@H](Cc2cccs2)C(N)=O)n(C)n1 | -
CCN1CCC2(CCC1=O)CN(Cc1ccc(C(=O)O)cc1)CCN2C (configuration not stated) | -
COc1ccc(OC)c(NC(=O)CSC2=Nc3ccccc3C3=NC(CCC(=O)NCc4ccco4)C(=O)N23)c1 (configuration not stated) | -
O=C(O)COc1ccccc1C1Nc2ccccc2-c2nnc(SCc3ccc(Cl)cc3)nc2O1 (configuration not stated) | -
COc1ccccc1NC(=O)Cn1c(N2CCC(C)CC2)nc(C)cc1=O | -
COc1ccc(Cl)cc1C(=O)N1CCC2(CC1)NC(=O)N(c1cccc(F)c1)N2 | 10µM
CCn1cc(S(=O)(=O)c2ccccc2)c(=O)c2cc(F)c(N3CCN(c4ccccc4)CC3)cc21 | 3.16µM
C#CCOc1ccccc1-c1c(-c2ccccc2)ncn1CCCO | -
O=C(Nc1cccc(-c2nnc3n2CCCC3)c1)c1ccccn1 | -
COc1ccccc1CC(=O)N1CCCN(CCc2ccccc2)c2ccccc21 | 7.94µM
COCCN1CCC(N2CCN(S(=O)(=O)Cc3ccccc3)CC2)C1=O (configuration not stated) | -
COCC1CN(C(C)=O)CC12CCN(Cc1cccc(C(F)(F)F)c1)CC2 (configuration not stated) | -
O=C(C1CCCC1)N1CC2(CCN(C3CCCCC3)C2)Cc2ccccc21 (configuration not stated) | 10µM
O=C([C@@H]1C[C@H](Oc2ccccc2)CN1C(=O)CC1CCCC1)N1CCCC1 | -
CCOC(=O)c1ccc(-c2ccc(/C=C(\C#N)C(=O)Nc3cccc(C)c3)o2)cc1 | -
O=C(COc1ccccc1)Nc1sc2c(c1C(=O)Nc1ccccc1Cl)CCCCC2 | -
O=C(C[C@@H]1CCNC[C@@H]1Cc1cc(CC2CCCCC2)on1)NCc1ccco1 | -
Cc1ccc(S(=O)(=O)c2nc(-c3ccco3)oc2SCC(C)C)cc1 | -
Cc1ncsc1CCC(=O)N1C[C@@H](c2ccccc2)[C@@H]2[C@H]1C1CCN2CC1 | -
